System: Vero E6 infected with SARS-CoV-2
Test: inhibition of SARS-CoV-2 cytopathic effect; higher = more antiviral protection, active = above 15
Conditions: 48 h

Measured: inhibition of SARS-CoV-2 cytopathic effect

COCC1=C(C(=O)O)N2C(=O)[C@@H](NC(=O)/C(=N\OC)c3csc(N)n3)[C@H]2SC1 [cefpodoxime]
inactive: 1 nM -1.12% | 8.33 nM -1.09% | 100 nM -1.76% | 833.33 nM -0.98% | 10000 nM -1.12%

CSc1ccccc1OCC(O)CNC(C)C (stereo not given) [tiprenolol]
inactive: 1 nM -1.52% | 8.33 nM 2.58% | 100 nM -1.94% | 833.33 nM 0.37% | 10000 nM 3.9%

Cc1nn(C)c2c1C(c1ccc(C(F)(F)F)cc1)C(C#N)=C(N)O2 (stereo not given)
inactive: 1 nM -1.05% | 8.33 nM -1.78% | 100 nM -1.6% | 833.33 nM -1.63% | 10000 nM 2.56%

O=c1nc2ccccc2c2n1CC(CN1CCN(c3ccccc3)CC1)N2 (stereo not given)
inactive: 1 nM 3.05% | 8.33 nM 5.11% | 100 nM 2.83% | 833.33 nM 4.08% | 10000 nM 5.46%

COc1cc(-n2c(=S)[nH]c3ccccc3c2=O)c(Cl)cc1Cl [mdivi-1]
inactive: 1 nM 0.74% | 8.33 nM 0.3% | 100 nM -0.2% | 833.33 nM -0.45% | 10000 nM -1.37%

CCCCC(F)(F)[C@@]1(O)CC[C@H]2[C@@H](CC(=O)[C@@H]2CCCCCCC(=O)O)O1 [lubiprostone]
inactive: 1 nM -0.41% | 8.33 nM -0.13% | 100 nM -0.73% | 833.33 nM -1.89% | 10000 nM -0.01%

CC[C@H](CC[C@@H](C)[C@H]1CC[C@H]2[C@@H]3CC=C4C[C@@H](O)CC[C@]4(C)[C@H]3CC[C@]12C)C(C)C [beta-Sitosterol]
inactive: 1 nM 0.66% | 8.33 nM 2.31% | 100 nM 1.23% | 833.33 nM -2.15% | 10000 nM -1.08%

Cc1cc(CC(=O)O)n(C)c1C(=O)c1ccc(Cl)cc1 [zomepirac]
inactive: 1 nM -4.55% | 8.33 nM -6.14% | 100 nM -5.66% | 833.33 nM -0.27% | 10000 nM -0.22%

CCCCC1C(=O)N(c2ccccc2)N(c2ccccc2)C1=O [phenylbutazone]
inactive: 1 nM -0.14% | 8.33 nM 0.89% | 100 nM 0.31% | 833.33 nM 0.4% | 10000 nM 0.88%

COC(=O)[C@H]1[C@H]2C[C@@H]3c4[nH]c5cc(OC)ccc5c4CCN3C[C@H]2C[C@@H](OC(=O)c2cc(OC)c(OC)c(OC)c2)[C@@H]1OC [reserpine]
inactive: 1 nM 1.33% | 8.33 nM 3.05% | 100 nM 0.71% | 833.33 nM 3.56% | 10000 nM 7.95%

N=C(N)NC(=O)c1cnccn1 [pyrazinoylguanidine]
inactive: 1 nM 0.04% | 8.33 nM -6.78% | 100 nM -2.28% | 833.33 nM -5.59% | 10000 nM -0.5%

C[C@]12CC[C@H]3[C@@H](CC[C@]4(O)C[C@@H](O)CC[C@]34C=O)[C@@]1(O)CC[C@@H]2C1=CC(=O)OC1 [K-strophanthidin]
inactive: 1 nM 0.01% | 8.33 nM 0.18% | 100 nM -5.59% | 833.33 nM -12.1% | 10000 nM -16.9%

OC[C@H]1O[C@@H](O[C@@H]2[C@H](O)[C@@H](O)[C@H](O[C@H]3[C@H](O)[C@@H](O)C(O)O[C@@H]3CO)O[C@@H]2CO)[C@H](O)[C@@H](O)[C@H]1O (stereo not given in full) [4-galactosyllactose]
inactive: 1 nM -1.88% | 8.33 nM -2.42% | 100 nM 1.58% | 833.33 nM 0.18% | 10000 nM -0.03%

Oc1ccc2c3c1O[C@H]1[C@@H](O)CC[C@@]4(O)[C@@H](C2)N(CC2CCC2)CC[C@]314 [nalbuphine]
inactive: 1 nM 2.57% | 8.33 nM 0.43% | 100 nM 0.27% | 833.33 nM 0.68% | 10000 nM 0.06%

COc1c(O)cc2c(c1O)[C@@H]1O[C@H](CO)[C@@H](O)[C@H](O)[C@H]1OC2=O [bergenin]
inactive: 1 nM -3.29% | 8.33 nM -2.26% | 100 nM -0.14% | 833.33 nM 0.39% | 10000 nM -1.22%

C[C@H](Nc1ncnc2[nH]cnc12)c1nc2ccc(F)cc2c(=O)n1-c1ccccc1 [acalisib]
inactive: 1 nM 0.46% | 8.33 nM -0.64% | 100 nM 0.1% | 833.33 nM -0.64% | 10000 nM -5.35%

CC(NCCc1ccc(O)cc1)C(O)c1ccc(O)cc1 (stereo not given) [ritodrine]
inactive: 1 nM 0.34% | 8.33 nM -0.09% | 100 nM 1.29% | 833.33 nM -2.19% | 10000 nM -1.02%

Reference: the supplement of paper PMC13380429
